In PubChem BioAssay (Tox21):
Results filed as inconclusive are left out. A call without a number means that no potency is given here. The source holds several records for some structures; these can differ, active in one and inactive in another. Calls of active or inactive are those of the source. Unless noted, the call rests on the fitted dose curve; in most records, active means well fitted curve in the direction sought with a large enough effect in the repeat runs; inconclusive means weak or mixed curves; inactive means no such curve, though single readings can be large; an effect the other way counts as inactive or inconclusive.

Experiments:
[1] = qHTS assay to identify small molecule agonists of the peroxisome proliferator-activated receptor delta (PPARd) signaling pathway - cell viability counter screen (AID 743211); further: nearly all actives have a fitted effect of over 55% in size
Method in brief: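 Multiplexed format: after the 2 h room-temperature LiveBLAzer B/G FRET step, CellTiter-Glo was added to the same wells. Luminescence after 30 min gave cell viability; compound exposure was 17 h at 37C.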

[2] = qHTS assay to identify small molecule antagonists of the peroxisome proliferator-activated receptor delta (PPARd) signaling pathway - cell viability counter screen (AID 743213); further: nearly all actives have a fitted effect of over 50% in size
Method in brief: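 Viability counter-screen, qHTS format: PPARd-bla HEK293H, L165041 300 nM final, 17 h compound exposure at 37 C, CellTiter-Glo luminescence after 30 min RT.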

[3] = qHTS assay to identify small molecule antagonists of the farnesoid-X-receptor (FXR) signaling pathway - cell viability counter screen (AID 743221; active means well fitted cell-killing curve with a large enough effect in the repeat runs, not every such curve was filed as active; further: nearly all actives have a fitted effect of over 50% in size)
Method in brief: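 CellTiter-Glo, 30 min RT, luminescence; same wells as the LiveBLAzer FRET read. Cells: FXR-UAS-bla HEK 293T. Treatment: compound with chenodeoxycholic acid 50 uM final, 16 h at 37 C.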

[4] = target: Vitamin D3 receptor (Homo sapiens) (UniProt P11473); assay: qHTS assay to identify small molecule agonists of the vitamin D receptor (VDR) signaling pathway (AID 743222; calls by dose curve)
Sequence of Vitamin D3 receptor (Homo sapiens) (P11473 whole entry, looked up): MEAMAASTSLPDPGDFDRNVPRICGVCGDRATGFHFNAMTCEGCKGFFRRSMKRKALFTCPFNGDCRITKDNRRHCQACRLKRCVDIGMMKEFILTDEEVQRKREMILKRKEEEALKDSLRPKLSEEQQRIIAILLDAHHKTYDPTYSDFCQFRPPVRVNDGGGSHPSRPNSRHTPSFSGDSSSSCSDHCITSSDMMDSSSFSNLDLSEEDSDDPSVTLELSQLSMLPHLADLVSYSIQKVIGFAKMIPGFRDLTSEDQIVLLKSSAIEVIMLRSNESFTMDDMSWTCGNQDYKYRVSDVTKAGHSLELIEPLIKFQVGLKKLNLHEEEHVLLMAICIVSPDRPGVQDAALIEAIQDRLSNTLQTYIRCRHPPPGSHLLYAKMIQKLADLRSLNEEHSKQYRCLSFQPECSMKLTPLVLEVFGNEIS
Method in brief: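 In VDR-bla cells, compound-induced beta-lactamase expression is quantified by FRET substrate fluorescence. Treatment lasts 16 h at 37C; substrate develops 2 h at room temperature.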

[5] = target: Vitamin D3 receptor (Homo sapiens) (UniProt P11473); assay: qHTS assay to identify small molecule antagonists of the vitamin D receptor (VDR) signaling pathway (AID 743223; active means well fitted inhibition curve with a large enough effect in the signal ratio in the repeat runs, not every such curve was filed as active; the % refers to the signal ratio)
Method in brief: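 After VDR-bla cells are plated and left 4 h at 37C, DMSO-dissolved compounds and 3 nM (final) calcitriol agonist are added. Incubation continues 16 h at 37C; FRET beta-lactamase substrate then develops 2 h at room temperature.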

[6] = qHTS assay to identify small molecule agonists of the vitamin D receptor (VDR) signaling pathway - cell viability counter screen (AID 743224); further: nearly all actives have a fitted effect of over 50% in size; further: potency means the concentration at half of the fitted maximal effect
Method in brief: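 Plated VDR-bla cells (4 h, 37C) received compound, incubated 16 h, then LiveBLAzer substrate 2 h RT; CellTiter-Glo added afterwards, luminescence read at 30 min.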

[7] = qHTS assay to identify small molecule antagonists of the vitamin D receptor (VDR) signaling pathway - cell viability counter screen (AID 743225); further: nearly all actives have a fitted effect of over 50% in size
Method in brief: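 Cytotoxicity toward the VDR-bla HEK 293T line was scored by ATP-based CellTiter-Glo luminescence, read in the wells already used for the beta-lactamase readout after 16 h compound treatment under 3 nM 1-alpha,25-dihydroxyvitamin D3 stimulation.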

[8] = qHTS assay to identify small molecule agonists of the NFkB signaling pathway (AID 1159509; active means well fitted curve in the direction sought with a large enough effect in the signal ratio in the repeat runs, not every such curve was filed as active; the % refers to the signal ratio; further: series mostly up to about 61 µM)
Method in brief: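 NFkB-bla ME-180 cells carry a beta-lactamase reporter under an NF-kB response element. They were plated overnight, then exposed to compounds for 5 h at 37 C. Read-out is LiveBLAzer FRET after 1.5 hr at room temperature (405 nm excitation; 460/530 nm emission).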

[9] = qHTS assay to identify small molecule agonists of the NFkB signaling pathway - cell viability counter screen (AID 1159515; calls by dose curve; further: series mostly up to about 61 µM; nearly all actives have a fitted effect of over 55% in size)
Method in brief: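 Using the same wells as the NFkB reporter read, ME-180 NFkB-bla cells given compounds for 5 hr were assessed for viability via CellTiter-Glo, with luminescence taken after a 30 min room-temperature incubation.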

[10] = qHTS assay to identify small molecule agonists of the endoplasmic reticulum stress response signaling pathway (AID 1159516; active means well fitted activation curve with a large enough effect in the signal ratio in the repeat runs, not every such curve was filed as active; the % refers to the signal ratio)
Method in brief: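 An ESRE-bla HeLa cell assay: compounds were pin-transferred from DMSO onto overnight-plated cells and left 5 hr at 37 C. Substrate was then loaded for 2 hr at room temperature before reading fluorescence at 460 nm and 530 nm.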

[11] = qHTS assay to identify small molecule agonists of the endoplasmic reticulum stress response signaling pathway - cell viability counter screen (AID 1159517; calls by dose curve)
Method in brief: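 CellTiter-Glo was added to wells already read for beta-lactamase FRET, and luminescence was recorded 30 min later. Cells: ESRE-bla HeLa, 1,500 per well, compound exposure 5 hr at 37 C.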

[12] = qHTS assay to identify small molecule antagonists of the retinoid-related orphan receptor gamma (ROR-gamma) signaling pathway - cell viability counter screen (AID 1159520); further: nearly all actives have a fitted effect of over 50% in size
Method in brief: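 Tet-on ROR gamma CHO cells (1,000/well) were plated 4 hr, given compounds in DMSO for 2 hr at 37 C, then induced with 1 uM final doxycycline for 16 hr. Viability was read as ATP by CellTiter-Glo luminescence after 30 min.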

[13] = target: Nuclear receptor ROR-gamma (Homo sapiens) (UniProt P51449); assay: qHTS assay to identify small molecule antagonists of the retinoid-related orphan receptor gamma (ROR-gamma) signaling pathway (AID 1159521)
Method in brief: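 Readout: ONE-Glo luciferase luminescence, 30 min at room temperature. System: Tet-on RORγ CHO, RORE-LUC. Sequence: compound 2 h, doxycycline 1 uM final, 16 h at 37 C.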

[14] = qHTS assay to identify small molecule agonists of the AP-1 signaling pathway - cell viability counter screen (AID 1159525; calls by dose curve; further: nearly all actives have a fitted effect of over 55% in size)
Method in brief: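 ME-180 AP-1-bla, 2500 cells/well, Opti-MEM + 0.5% dialyzed FBS; overnight 37 °C; cpd 15-pt titration, 5 h 37 °C; CellTiter-Glo 30 min RT; luminescence read; normalised to TOAB and DMSO controls.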

[15] = qHTS assay to identify small molecule agonists of the AP-1 signaling pathway (AID 1159526; calls by dose curve)
[16] = target: Peroxisome proliferator-activated receptor delta (Homo sapiens) (UniProt Q03181); assay: qHTS assay to identify small molecule agonists of the peroxisome proliferator-activated receptor delta (PPARd) signaling pathway (AID 743212; calls by dose curve)
Sequence of Peroxisome proliferator-activated receptor delta (Homo sapiens) (Q03181 whole entry, looked up): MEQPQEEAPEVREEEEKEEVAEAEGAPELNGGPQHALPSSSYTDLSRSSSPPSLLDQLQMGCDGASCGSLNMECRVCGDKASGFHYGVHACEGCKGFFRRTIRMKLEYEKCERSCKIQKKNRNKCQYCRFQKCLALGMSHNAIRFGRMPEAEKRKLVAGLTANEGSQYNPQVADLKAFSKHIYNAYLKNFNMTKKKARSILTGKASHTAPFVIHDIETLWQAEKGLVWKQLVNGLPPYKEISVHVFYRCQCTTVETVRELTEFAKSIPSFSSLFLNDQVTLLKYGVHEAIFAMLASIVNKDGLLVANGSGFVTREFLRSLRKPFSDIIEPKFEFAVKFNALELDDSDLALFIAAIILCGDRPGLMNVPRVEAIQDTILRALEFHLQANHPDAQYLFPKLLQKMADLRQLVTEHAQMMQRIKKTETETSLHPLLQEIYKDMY
Method in brief: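 A PPARd-bla HEK293H line with beta-lactamase under an Upstream Activator Sequence is treated with compounds at 37 C. Substrate loading for 2 h at room temperature precedes the fluorescence measurement.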

[17] = target: Peroxisome proliferator-activated receptor delta (Homo sapiens) (UniProt Q03181); assay: qHTS assay to identify small molecule antagonists of the peroxisome proliferator-activated receptor delta (PPARd) signaling pathway (AID 743215; active means well fitted inhibition curve with a large enough effect in the signal ratio in the repeat runs, not every such curve was filed as active; the % refers to the signal ratio;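 further: cells stimulated with agonist L165041 at 300 nM final during compound exposure; series mostly up to about 62 µM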)
Method in brief: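 HEK293H UAS-bla, PPARd; agonist L165041 300 nM final with cpd in DMSO; 37 C 17 h; FRET substrate, RT 2 h; fluorescence intensity.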

[18] = target: Bile acid receptor (Homo sapiens) (UniProt Q96RI1); assay: qHTS assay to identify small molecule antagonists of the farnesoid-X-receptor (FXR) signaling pathway (AID 743217; active means well fitted inhibition curve with a large enough effect in the signal ratio in the repeat runs, not every such curve was filed as active; the % refers to the signal ratio)
Sequence of Bile acid receptor (Homo sapiens) (Q96RI1 whole entry, looked up): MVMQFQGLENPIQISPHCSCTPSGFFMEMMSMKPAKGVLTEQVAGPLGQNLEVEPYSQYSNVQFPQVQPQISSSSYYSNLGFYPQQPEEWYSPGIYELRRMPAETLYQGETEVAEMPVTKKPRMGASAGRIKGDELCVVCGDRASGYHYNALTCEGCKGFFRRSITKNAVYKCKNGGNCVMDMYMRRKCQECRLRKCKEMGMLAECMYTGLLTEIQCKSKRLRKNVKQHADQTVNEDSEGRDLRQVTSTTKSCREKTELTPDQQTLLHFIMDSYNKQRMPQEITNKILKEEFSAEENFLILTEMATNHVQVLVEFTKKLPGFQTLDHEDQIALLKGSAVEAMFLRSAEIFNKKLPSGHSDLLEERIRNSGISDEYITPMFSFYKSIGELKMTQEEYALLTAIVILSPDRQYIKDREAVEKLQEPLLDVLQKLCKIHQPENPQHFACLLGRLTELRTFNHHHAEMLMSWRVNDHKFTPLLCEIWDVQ
Method in brief: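 GeneBLAzer FXR-UAS-bla HEK 293T, CDCA-stimulated (50 uM final). Compound treatment 16 h, 37 °C. Detection: beta-lactamase cleavage of B/G FRET substrate, fluorescence.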

[19] = qHTS assay to identify small molecule agonists of the farnesoid-X-receptor (FXR) signaling pathway - cell viability counter screen (AID 743218); further: nearly all actives have a fitted effect of over 45% in size
Method in brief: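 Parallel cytotoxicity test: compound-treated (16 h, 37 C) HEK 293T FXR-bla reporter cells were lysed with CellTiter-Glo and luminescence recorded.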

[20] = target: Bile acid receptor (Homo sapiens) (UniProt Q96RI1); assay: qHTS assay to identify small molecule agonists of the farnesoid-X-receptor (FXR) signaling pathway (AID 743220; active means well fitted activation curve with a large enough effect in the signal ratio in the repeat runs, not every such curve was filed as active; the % refers to the signal ratio)
Method in brief: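 Beta-lactamase reporter under UAS control in GeneBLAzer FXR HEK 293T cells (5000/well) measured with LiveBLAzer FRET substrate after 2 h at room temperature. Compound exposure lasted 16 h at 37C.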

| SMILES | Potency [1] | Potency [2] | Potency [3] | outcome [4] | outcome [5] | Potency [6] | Potency [7] | outcome [8] | Potency [9] | Potency [10] | Potency [11] | Potency [12] | Potency [13] | Potency [14] | outcome [15] | outcome [16] | Potency [17] | Potency [18] | Potency [19] | outcome [20] |
| --- | --- | --- | --- | --- | --- | --- | --- | --- | --- | --- | --- | --- | --- | --- | --- | --- | --- | --- | --- | --- |
| CCCCC(CC)COCC1CO1 (stereo not drawn) | inactive | inactive | inactive | inactive | inactive | inactive | inactive | inactive | inactive | inactive | inactive | inactive | inactive | inactive | inactive | – | – | – | – | – |
| C#C[C@]1(O)CC[C@H]2[C@@H]3CCc4cc(OC)ccc4[C@H]3CC[C@@]21C | – | inactive | inactive | inactive | – | – | inactive | inactive | inactive | inactive | inactive | inactive | inactive | inactive | – | inactive | inactive | inactive | inactive | inactive |
| CC(=O)O[C@]1(C(C)=O)CC[C@H]2[C@@H]3C=C(Cl)C4=CC(=O)[C@@H]5C[C@@H]5[C@]4(C)[C@H]3CC[C@@]21C | inactive | inactive | inactive | – | – | 48.9 µM (active) and inactive | inactive | inactive | inactive | inactive | inactive | inactive | – | – | inactive | inactive | inactive | – | inactive | – |
| C[Si](C)(C)O[Si](C)(C)C | inactive | inactive | inactive | inactive | – | – | inactive | inactive | inactive | inactive | inactive | inactive | inactive | inactive | inactive | inactive | inactive | inactive | inactive | inactive |
| COc1ccccc1/C=C/C=O | inactive | inactive | inactive | inactive | – | – | inactive | inactive | inactive | inactive | inactive | inactive | inactive | inactive | inactive | inactive | inactive | inactive | – | inactive |
| CCC(C)c1ccccc1O (stereo not drawn) | inactive | inactive | inactive | inactive | inactive | – | inactive | inactive | inactive | inactive | inactive | inactive | inactive | – | inactive | inactive | inactive | – | – | – |
| C/C=C/C(=O)O | inactive | inactive | inactive | inactive | – | inactive | inactive | inactive | inactive | inactive | inactive | inactive | inactive | inactive | inactive | – | – | – | inactive | – |
| CC1=CCC(C(C)(C)O)CC1 (stereo not drawn) | inactive | inactive | inactive | inactive | inactive | – | inactive | inactive | inactive | inactive | inactive | inactive | – | inactive | inactive | inactive | inactive | inactive | – | inactive |
| O=C(/C=C/c1ccccc1)OCc1ccccc1 | inactive | inactive | inactive | – | – | inactive | inactive | inactive | inactive | inactive | inactive | inactive | inactive | – | inactive | inactive | inactive | – | inactive | – |
| Cc1cccc([N+](=O)[O-])c1C | inactive | inactive | inactive | inactive | – | – | inactive | inactive | inactive | inactive | inactive | inactive | – | inactive | inactive | inactive | inactive | – | inactive | – |
| Cc1ccc2c(n1)Oc1ccc(C(C)C(=O)OCC(=O)N(C)C)cc1C2 (stereo not drawn) | inactive | inactive | inactive | inactive | – | – | inactive | inactive | inactive | inactive | inactive | inactive | inactive | – | inactive | inactive | inactive | – | inactive | – |
| COC(=O)CCC(=O)OC | inactive | inactive | inactive | inactive | inactive | inactive | inactive | inactive | inactive | inactive | inactive | inactive | inactive | – | inactive | inactive | inactive | inactive | inactive | inactive |
| CN(C)CCN(Cc1cccs1)c1ccccn1 | inactive | inactive | inactive | inactive | inactive | – | inactive | inactive | inactive | inactive | inactive | inactive | – | inactive | – | inactive | inactive | – | inactive | – |
| CC(=O)CC/C=C(\C)CCC=C(C)C | inactive | inactive | inactive | inactive | – | inactive | inactive | inactive | inactive | inactive | inactive | inactive | inactive | inactive | inactive | – | – | – | – | – |
| O=S(=O)(O)c1ccc(O)cc1 | inactive | inactive | inactive | inactive | inactive | inactive | inactive | inactive | inactive | inactive | inactive | inactive | inactive | inactive | inactive | inactive | inactive | – | – | – |
| NNc1ccc(C(=O)O)cc1 | inactive | inactive | inactive | inactive | – | – | inactive | inactive | inactive | inactive | inactive | inactive | inactive | inactive | inactive | inactive | inactive | – | inactive | – |
